# High-throughput results (PubChem)
# Shown are actives, neighbours in structure and some others; about 18% of the full set was active somewhere.
# LDHA inh – blocks human lactate dehydrogenase A | P00338 | purified LDHA, NADH/diaphorase-resazurin fluorescence; stronger effect = lower value | activity change, % (values are at about 110 or 230 µM) | 480,000 tested, 0.15% active | AID 1347041; in the data active = activity change below about -30%; inconclusive = mostly about -25% to -30%;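 note: plate controls were DMSO wells for no effect and wells without enzyme for full effect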
#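 Enzyme activity of human lactate dehydrogenase 5 (2 nM; 0.06 mM NADH, 0.2 mM pyruvate, 5 min, RT) is measured via a resazurin/diaphorase fluorescence readout of residual NADH.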
# VP16 counter – Gal4-VP16 reporter inhibition counter-screen. Drosophila S2 Gal4-VP16 UAS-luciferase, luminescence, 20 h. Potency, µM (doses to about 53.6 µM), for the others: at the top dose activity, negative = inhibition, actives largely listed as inhibitors. 310,000 tested, 3.5% active. AID 2546;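 note: Gal4-VP16 expression switched on by copper sulfate through the metallothionein promoter; potency is the fitted concentration of half-maximal effect; nearly all actives have a fitted effect of over 50% in size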
# RORgamma inh – inhibitors of mouse ROR gamma transcriptional activity; 310,000 tested, 5.4% active; AID 2551; Drosophila S2 Gal4-RORgamma UAS-luciferase reporter, 20 h; Potency, µM (top dose mostly 53.6 µM), for inactives: at the top dose activity change, negative = inhibition, hits mostly inhibitors; note: potency is the fitted concentration of half-maximal effect; nearly all actives have a fitted effect of over 60% in size
# Target sequence (P51450 whole entry, looked up, the tested form may be a part): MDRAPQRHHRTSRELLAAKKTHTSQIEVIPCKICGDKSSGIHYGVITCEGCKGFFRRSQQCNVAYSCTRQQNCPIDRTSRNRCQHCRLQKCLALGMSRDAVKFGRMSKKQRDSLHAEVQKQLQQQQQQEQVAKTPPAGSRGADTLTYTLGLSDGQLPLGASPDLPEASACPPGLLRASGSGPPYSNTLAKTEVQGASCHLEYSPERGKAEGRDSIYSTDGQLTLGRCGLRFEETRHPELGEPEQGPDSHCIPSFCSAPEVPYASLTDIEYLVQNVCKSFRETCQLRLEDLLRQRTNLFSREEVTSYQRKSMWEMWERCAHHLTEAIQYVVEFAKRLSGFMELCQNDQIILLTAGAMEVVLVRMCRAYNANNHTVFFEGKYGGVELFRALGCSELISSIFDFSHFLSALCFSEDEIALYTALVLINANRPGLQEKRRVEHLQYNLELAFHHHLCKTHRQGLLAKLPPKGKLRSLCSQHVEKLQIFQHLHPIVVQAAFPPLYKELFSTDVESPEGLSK
#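 Drosophila Schneider cells stably carrying a metallothionein-driven Gal4 DBD–ROR gamma fusion and a UAS-Photinus luciferase reporter were exposed to compound for 1 hr, then induced with copper sulfate (700 uM final) for 20 hr at ambient temperature before luminescence reading.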
# DT40 TDP1 CPT – growth inhibition of DT40 Tdp1-/-;hTDP1 cells with camptothecin (screen for TDP1 inhibitors); chicken DT40 Tdp1-/-;hTDP1 cells + 20 nM CPT, ATP luminescence, 48 h; Potency, µM (titrated, usually from 46.2 µM), for inactives: top-dose activity change, negative = growth inhibition, actives largely listed as inhibitors; 420,000 tested, 12% active; note: potency is the fitted concentration of half-maximal effect; nearly all actives have a fitted effect of over 55% in size
#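 Chicken DT40 Tdp1-/- cells complemented with human TDP1, 400 cells/well, exposed to compounds plus 20 nM camptothecin for at least 48 h at 37 C; viability read as ATP content by CellTiter-Glo luminescence.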
# IL-1B inflam inh – inflammasome signaling inhibition, IL-1 beta readout; THP-1 LPS/ATP IL-1B secretion, AlphaLISA, 16 h; stronger effect = lower value; activity change, % at 57.5 µM; 360,000 tested, 4.7% active; AID 743279; in the data active = activity change below about -50%; inconclusive = mostly about -30% to -49%
#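 Secreted IL-1B measured by AlphaLISA bead assay after 16 h compound exposure of THP-1 cells; compounds (final up to 57.5 uM) added 1 h before LPS (250 ng/mL) and ATP (1.25 mM) stimulation; lower signal means less secretion.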
# DT40 TDP1 no CPT – qHTS for Inhibitors of human tyrosyl-DNA phosphodiesterase 1 (TDP1): qHTS in cells in absence of CPT; DT40 Tdp1-/- hTDP1 cells, no CPT, ATP luminescence, 48 h; Potency, µM (titrated, usually from 46.2 µM), for inactives: at the top dose activity change, negative = growth inhibition, most hits filed as inhibitors; 420,000 tested, 15% active; AID 686978, 2013; note: potency is the fitted concentration of half-maximal effect; nearly all actives have a fitted effect of over 55% in size
#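 Camptothecin absent (DMSO only). Human TDP1-complemented DT40 knockout cells, 400 cells/well, 37 °C for minimum 48 hr; ATP measured via CellTiter-Glo, 30 min dark incubation, luminescence.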
# An asterisk follows results filed as active; u = inconclusive; x = not tested or not shown. Unless noted, calls come from the whole dose curve; as a rule, active = well fitted curve in the direction sought with a large enough effect; inconclusive = small, poorly fitted or top-dose-only effect, or another doubt; inactive = no such curve, though single readings can be large; an effect the other way counts as inactive or inconclusive. Unless noted, % is set by controls: 0 for no effect and ±100 for the full control effect.
SMILES,LDHA inh,VP16 counter,RORgamma inh,DT40 TDP1 CPT,IL-1B inflam inh,DT40 TDP1 no CPT
CCn1c(C)c(/C=C/c2cc[n+](C)cc2)c2cc(C)ccc21,9,x,x,x,x,x
CCCCn1c(N)c(N(CC)C(=O)c2cc(-c3ccc(OC)cc3)nc3ccccc23)c(=O)[nH]c1=O,-4,x,x,x,x,x
CCN(CC)CCNC(=O)CCc1ncc(-c2ccc(F)cc2)o1,-5,x,x,x,x,x
c1ccc(-c2ccc(OCCN3CCCC3)cc2)cc1,x,-6%,1%,x,x,x
CCCCC(=O)Nc1ccc(NC(=S)NC(=O)CC)cc1OC,-2,-1%,13µM*,u,-1,-18%
CC(C(=O)Nc1ccc(O)cc1)c1cccc(C(=O)c2ccccc2)c1 (stereo unspecified),-3,u,32%,u,-51*,21µM*
O/N=C/c1cn(-c2ccccc2)nc1-c1ccccc1,-1,-20%,1%,u,-7,u
CCOc1cc(-c2noc(N)c2C(=O)OC)cc(OCC)c1OCC,1,u,-44%,-13%,-106*,u
Cc1ccc(C(=O)Cn2cnc3c2c(=O)n(C)c(=O)n3C)cc1C,-6,x,x,x,x,x
Cc1ccccc1CC(=O)Nc1cccc(S(=O)(=O)N2CCCC2)c1,-4,x,x,-8%,0,11%
COc1ccc(NC(=O)CC2C(=O)N(c3ccc(Cl)cc3)C(=S)N2CCc2ccccn2)cc1 (stereo unspecified),0,u,17%,26µM*,-12,u
COc1ccc(/C=N/n2c(N)nc(-c3ccccc3)c2-c2ccccc2)cc1,-6,u,u,26µM*,u,16µM*
Cc1c(Br)c([N+](=O)[O-])nn1C(C)C(=O)N1CCCc2ccccc21 (stereo unspecified),5,-5%,25%,u,10,16µM*
CC(C)COc1ccc(-c2cc(C(=O)NN)[nH]n2)cc1,-7,u,13µM*,u,31,u
CN1CCN(c2nc(-c3cccnc3)nc3ccccc23)CC1,-5,-26%,-12%,2%,u,-23%
CC1(C)Cc2ccccc2-c2nnc(-c3ccco3)n21,0,20%,8%,-16%,-7,-13%
O=C(CSc1nc2ccccc2nc1Cc1ccc(Cl)cc1)N1CCCc2ccccc21,8,x,x,-1%,x,-29%
Cc1ccc(C(=O)Nc2cccc(S(=O)(=O)N3CCCCC3)c2)cc1[N+](=O)[O-],-6,x,x,16µM*,u,u
C/C(CC(=O)Nc1cccc2c1CCCC2)=N\NC(=O)c1ccccn1,11,x,x,x,x,x
CCOc1ccc(NC(=O)c2cc3cc4cc(OC)ccc4nc3s2)cc1,-4,x,x,-83%,x,4.6µM*
O=C(NC(=S)NNC(=O)c1ccccc1F)c1cccnc1,-7,u,11µM*,u,38,u
COC(=O)NCc1ccc(OC)c(OC)c1,-21,x,x,x,x,x
Cc1ccc(C2C(C#N)=C(SCC(=O)Nc3cccc(Cl)c3)NC3=C2C(=O)CCC3)o1 (stereo unspecified),10,x,x,x,x,x
CCN(CC)CCC(=O)N1C/C(=C/c2ccccc2)C(=O)/C(=C\c2ccccc2)C1,-2,x,x,1.8µM*,-99*,3.7µM*
O=C(Cn1cnc2c(cnn2-c2ccc(F)cc2)c1=O)N1CCCc2ccccc21,-4,-8%,7%,-3%,-17,-24%
SMILES,LDHA inh,VP16 counter,RORgamma inh,DT40 TDP1 CPT,IL-1B inflam inh,DT40 TDP1 no CPT
Cc1ccc(CN2CCN(Cc3ccc(-n4cccn4)cc3C)CC2CCO)cc1 (stereo unspecified),2,-5%,u,u,-8,u
COC(=O)c1ccc(Cn2nnc3c(=O)[nH]c(C4CCCN(S(=O)(=O)c5ccc(C)cc5)C4)nc32)cc1 (stereo unspecified),-3,-21%,-20%,-20%,-1,u
FC(F)(F)c1cccc(Nc2nc(CN3CCOCC3)nc3sc4c(c23)CCCC4)c1,7,x,x,x,x,x
O=C(Nc1ccc([N+](=O)[O-])cc1)C(c1ccccc1)c1ccccc1,-8,x,x,18µM*,-8,18µM*
CCC(C)N1C(=O)N(c2cccc(Cl)c2)C(C)(O)CC1(C)C (stereo unspecified),-10,26%,5µM*,u,-2,-29%
CC(C#N)OC(=O)c1ccc(-c2ccccc2Cl)o1 (stereo unspecified),6,x,x,x,x,x
COc1cccc(S(=O)(=O)NCc2ccc(C(=O)Nc3cccc(Cl)c3)cc2)c1,-5,-16%,16%,21µM*,u,26µM*
Cc1ccccc1N1CCN(C2CCCN(C(=O)c3csc(C(C)C)n3)C2)CC1 (stereo unspecified),-1,3%,15%,u,-8,u
COc1ccc(/C=C/C(=O)Nc2ccc3nc(N4CCC(C)CC4)cc(C)c3c2)cc1OC,17,x,x,4.1µM*,x,4.6µM*
O=C(NC1CCSC1=O)c1cc2ccccc2o1 (stereo unspecified),0,x,x,x,x,x
CCCc1cc(=O)oc2cc(OC(C)C(=O)NCc3ccc(S(N)(=O)=O)cc3)ccc12 (stereo unspecified),18,x,x,x,x,x
O=C(Nc1ccc(S(=O)(=O)N2CCCC2)cc1)c1ccc2c(=O)n3c(nc2c1)CCCCC3,5,-7%,u,u,-5,16µM*
CCCn1c(N2CCN(CC(=O)c3c(C)n(C)c4ccccc34)CC2)nc2c1c(=O)[nH]c(=O)n2C,-10,-1%,-12%,u,-69*,18µM*
CCn1c(Cl)c(C=O)s/c1=N\S(=O)(=O)c1ccccc1,-7,-7%,9%,0.82µM*,-3,0.37µM*
Cc1cc(N2CCN(C)CC2)nc2ccc(NC(=O)Nc3ccc(Cl)cc3)cc12,0,x,x,u,x,u
CN1CCN(C(=O)Cn2ccc3c(Cl)cccc32)CC1,6,x,x,x,x,x
O=S(=O)(Nc1ccc2cn[nH]c2c1)c1ccc(Cl)cc1,2,0%,21%,-17%,10,u
Cc1sc2ccccc2[n+]1CCCCI,u,x,x,u,x,20µM*
CCCCn1cc(S(=O)(=O)c2ccc(OC)cc2)c(=O)c2cc(F)c(N3CCOCC3)cc21,4,x,x,u,x,u
CCOC(=O)CSC1=C(C#N)C(c2ccccc2OC)CC(=O)N1 (stereo unspecified),2,4%,4%,16µM*,41,16µM*
CCOc1ccc2c(c1)-c1c(ssc1=S)C(C)(C)N2,7,-9%,-20%,u,-17,18µM*
